# Source: publication PMC7862700, “An all-to-all approach to the identification of sequence-specific readers for epigenetic DNA modifications on cytosine”
# Assays:
# Test in all cases: DAPPL (digital affinity profiling via proximity ligation, sequencing); 10 mM Tris-HCl pH 7.5, 50 mM NaCl, 1 mM DTT, 4% glycerol, room temperature, 30 min; GST-TFs on glutathione beads, 16-mer random dsDNA library, 0.1% formaldehyde crosslink after washing; high values mean tight binding
# Conditions in all cases: protein: recombinant; tags: N-terminal GST; dsDNA, one strand shown
# [1] = target: T1, FLI1 (Homo sapiens, UniProt Q01543 1-452)
# T1 sequence: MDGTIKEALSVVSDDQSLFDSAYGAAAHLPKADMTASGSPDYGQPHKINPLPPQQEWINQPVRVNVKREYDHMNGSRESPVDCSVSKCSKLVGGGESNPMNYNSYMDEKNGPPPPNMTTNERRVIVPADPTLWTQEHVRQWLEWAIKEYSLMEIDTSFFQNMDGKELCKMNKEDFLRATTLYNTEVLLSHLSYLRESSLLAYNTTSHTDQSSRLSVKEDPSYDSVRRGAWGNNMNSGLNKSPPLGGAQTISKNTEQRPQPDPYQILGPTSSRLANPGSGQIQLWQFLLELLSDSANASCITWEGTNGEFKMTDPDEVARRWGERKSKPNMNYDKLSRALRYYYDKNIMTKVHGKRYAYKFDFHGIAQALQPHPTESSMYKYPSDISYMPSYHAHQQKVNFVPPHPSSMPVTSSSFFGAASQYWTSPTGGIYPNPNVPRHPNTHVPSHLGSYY
# Outline: (§1)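 Binding signal is each hexamer's read frequency for a factor divided by its frequency in the tag-only sample. The factors were GST-fused human transcription factors from yeast, captured on glutathione beads, DNA-barcoded and pooled with that sample. Pools were incubated with 200 nmole of a random double-stranded 16-mer DNA library in Tris/NaCl/DTT/glycerol buffer at room temperature for 30 min, then washed, crosslinked with 0.1% formaldehyde, proximity-ligated with BsaI/T4 ligase (1 h, 37 °C), PCR-amplified and sequenced on an Illumina NextSeq500.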
# [2] = target: T2, ELK1 (Homo sapiens, UniProt P19419 1-428)
# T2 sequence: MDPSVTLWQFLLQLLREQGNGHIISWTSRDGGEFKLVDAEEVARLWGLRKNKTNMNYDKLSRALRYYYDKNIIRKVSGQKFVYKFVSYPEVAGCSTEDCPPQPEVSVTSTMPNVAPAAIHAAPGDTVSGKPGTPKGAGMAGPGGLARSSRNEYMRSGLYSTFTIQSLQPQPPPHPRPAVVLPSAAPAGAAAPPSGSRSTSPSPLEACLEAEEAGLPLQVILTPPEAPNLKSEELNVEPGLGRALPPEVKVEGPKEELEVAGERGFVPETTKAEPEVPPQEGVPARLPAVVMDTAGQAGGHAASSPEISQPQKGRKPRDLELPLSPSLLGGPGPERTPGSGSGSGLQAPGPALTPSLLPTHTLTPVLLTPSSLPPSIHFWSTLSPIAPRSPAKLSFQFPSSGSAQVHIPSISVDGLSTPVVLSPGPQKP
# Outline: as §1
# [3] = target: T3, GABPA (Homo sapiens, UniProt Q06546 1-454)
# T3 sequence: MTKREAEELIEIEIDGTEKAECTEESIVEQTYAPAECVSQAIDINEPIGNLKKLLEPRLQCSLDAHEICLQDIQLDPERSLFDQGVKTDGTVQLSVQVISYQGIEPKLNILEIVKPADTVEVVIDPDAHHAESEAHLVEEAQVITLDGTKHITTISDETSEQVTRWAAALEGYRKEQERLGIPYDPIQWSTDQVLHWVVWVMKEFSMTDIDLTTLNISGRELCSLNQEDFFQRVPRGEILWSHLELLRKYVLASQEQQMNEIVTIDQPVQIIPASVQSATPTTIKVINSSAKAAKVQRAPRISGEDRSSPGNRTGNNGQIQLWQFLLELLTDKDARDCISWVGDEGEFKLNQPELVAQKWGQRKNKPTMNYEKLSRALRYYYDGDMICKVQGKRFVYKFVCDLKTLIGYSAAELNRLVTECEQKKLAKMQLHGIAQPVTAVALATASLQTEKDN
# Outline: as §1
# [4] = target: T4, ERG (Homo sapiens, UniProt P11308 1-479)
# T4 sequence: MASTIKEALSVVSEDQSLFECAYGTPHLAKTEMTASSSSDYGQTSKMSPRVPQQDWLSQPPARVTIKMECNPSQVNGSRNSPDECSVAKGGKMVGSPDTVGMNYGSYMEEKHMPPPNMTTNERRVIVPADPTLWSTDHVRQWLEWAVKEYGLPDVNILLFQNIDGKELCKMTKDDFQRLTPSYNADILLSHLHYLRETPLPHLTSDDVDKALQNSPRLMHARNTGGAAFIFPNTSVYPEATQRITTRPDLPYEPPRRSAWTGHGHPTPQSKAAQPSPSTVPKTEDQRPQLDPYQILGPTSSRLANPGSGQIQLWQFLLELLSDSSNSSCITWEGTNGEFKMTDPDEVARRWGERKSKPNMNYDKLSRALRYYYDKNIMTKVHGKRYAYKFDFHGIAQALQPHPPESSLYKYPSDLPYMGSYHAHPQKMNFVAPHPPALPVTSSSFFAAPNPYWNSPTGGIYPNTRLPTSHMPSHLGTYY
# Outline: as §1
# [5] = target: ELF1 (Homo sapiens, UniProt P32519 1-619)
# Sequence of ELF1 (P32519 whole entry): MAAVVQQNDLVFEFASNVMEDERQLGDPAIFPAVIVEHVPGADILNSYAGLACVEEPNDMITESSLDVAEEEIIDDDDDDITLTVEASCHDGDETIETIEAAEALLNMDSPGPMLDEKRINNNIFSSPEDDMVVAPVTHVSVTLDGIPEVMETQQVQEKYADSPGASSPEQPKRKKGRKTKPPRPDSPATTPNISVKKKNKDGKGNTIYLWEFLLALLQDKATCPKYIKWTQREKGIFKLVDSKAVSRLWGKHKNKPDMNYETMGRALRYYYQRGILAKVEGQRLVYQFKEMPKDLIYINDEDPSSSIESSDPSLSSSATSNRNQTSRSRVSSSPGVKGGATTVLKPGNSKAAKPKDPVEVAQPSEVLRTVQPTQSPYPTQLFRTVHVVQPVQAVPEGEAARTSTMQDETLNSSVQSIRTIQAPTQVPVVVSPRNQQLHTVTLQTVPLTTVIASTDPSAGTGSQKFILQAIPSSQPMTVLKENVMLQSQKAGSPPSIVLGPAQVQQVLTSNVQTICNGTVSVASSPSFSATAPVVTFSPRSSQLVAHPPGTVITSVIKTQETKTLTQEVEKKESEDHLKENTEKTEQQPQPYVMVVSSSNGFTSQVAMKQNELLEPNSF
# Outline: as §1
# [6] = target: T5, EHF (Homo sapiens, UniProt Q9NZC4 1-300)
# T5 sequence: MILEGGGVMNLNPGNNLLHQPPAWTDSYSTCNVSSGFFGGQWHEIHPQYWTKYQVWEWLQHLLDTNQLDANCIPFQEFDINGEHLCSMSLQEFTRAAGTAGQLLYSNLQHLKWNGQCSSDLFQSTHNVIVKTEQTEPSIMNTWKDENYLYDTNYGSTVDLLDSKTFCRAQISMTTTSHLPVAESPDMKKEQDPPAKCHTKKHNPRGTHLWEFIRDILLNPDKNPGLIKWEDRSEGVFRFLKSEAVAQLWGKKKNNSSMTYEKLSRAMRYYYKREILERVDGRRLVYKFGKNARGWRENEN
# Outline: as §1
# [7] = target: SPI1 (Homo sapiens, UniProt P17947 1-270)
# Outline: as §1
# [8] = target: SPIB (Homo sapiens, UniProt Q01892 1-262)
# Sequence of SPIB (Q01892 whole entry): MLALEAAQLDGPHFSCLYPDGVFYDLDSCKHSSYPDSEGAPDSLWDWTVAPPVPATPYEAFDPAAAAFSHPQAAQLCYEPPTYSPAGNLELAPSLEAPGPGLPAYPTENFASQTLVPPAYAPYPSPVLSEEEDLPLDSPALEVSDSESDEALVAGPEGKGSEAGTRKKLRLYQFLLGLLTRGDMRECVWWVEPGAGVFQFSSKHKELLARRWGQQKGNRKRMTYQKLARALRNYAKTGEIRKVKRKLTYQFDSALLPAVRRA
# Outline: as §1
# [9] = target: T6, ELK3 (Homo sapiens, UniProt P41970 1-407)
# T6 sequence: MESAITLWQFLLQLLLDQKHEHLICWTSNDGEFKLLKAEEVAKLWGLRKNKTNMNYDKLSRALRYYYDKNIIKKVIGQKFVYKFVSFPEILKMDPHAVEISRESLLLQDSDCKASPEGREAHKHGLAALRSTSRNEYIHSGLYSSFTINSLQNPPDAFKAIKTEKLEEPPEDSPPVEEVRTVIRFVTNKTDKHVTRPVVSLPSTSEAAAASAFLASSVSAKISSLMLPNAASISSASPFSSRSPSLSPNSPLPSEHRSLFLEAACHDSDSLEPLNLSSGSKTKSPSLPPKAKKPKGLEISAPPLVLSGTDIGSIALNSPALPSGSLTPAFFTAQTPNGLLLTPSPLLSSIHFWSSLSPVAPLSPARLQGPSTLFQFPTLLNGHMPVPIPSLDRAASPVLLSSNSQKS
# Outline: as §1
sequence,measurement,setting,value
ACTTAC,binding signal,[1],"1.14 fold enrichment (6-mer frequency, TF over GST control)"
same,binding signal,[2],"1.17 fold enrichment (6-mer frequency, TF over GST control)"
same,binding signal,[3],"1.2 fold enrichment (6-mer frequency, TF over GST control)"
same,binding signal,[4],"1.1 fold enrichment (6-mer frequency, TF over GST control)"
same,binding signal,[5],"1.18 fold enrichment (6-mer frequency, TF over GST control)"
same,binding signal,[6],"1.28 fold enrichment (6-mer frequency, TF over GST control)"
same,binding signal,[7],"1.27 fold enrichment (6-mer frequency, TF over GST control)"
same,binding signal,[8],"1.1 fold enrichment (6-mer frequency, TF over GST control)"
same,binding signal,[9],"1.12 fold enrichment (6-mer frequency, TF over GST control)"
